Laboratory results as given in PubChem BioAssay AID1851 (National Center for Advancing Translational Sciences (NCATS), 2009).
The campaign covered roughly 16,000 compounds. About 4,000 (25%) were called active. Another 26% or so got no clear call; they are omitted. Calls come from the whole dose curve; as a rule, active = well fitted curve in the direction sought with a large enough effect; inconclusive = small, poorly fitted or top-dose-only effect, or effect the other way; inactive = no such curve, though single readings can be large or run the other way. The list is a sample of the results.

target: Cytochrome P450 2C9 (Homo sapiens) (UniProt P11712); assay: Cytochrome panel assay with activity outcomes; settings: recombinant CYP, pro-luciferin dealkylation, luminescence, p450-cyp2c9; series mostly up to 57.1 µM; activity, negative = inhibition: at the top concentration
Sequence (P11712 whole entry, looked up): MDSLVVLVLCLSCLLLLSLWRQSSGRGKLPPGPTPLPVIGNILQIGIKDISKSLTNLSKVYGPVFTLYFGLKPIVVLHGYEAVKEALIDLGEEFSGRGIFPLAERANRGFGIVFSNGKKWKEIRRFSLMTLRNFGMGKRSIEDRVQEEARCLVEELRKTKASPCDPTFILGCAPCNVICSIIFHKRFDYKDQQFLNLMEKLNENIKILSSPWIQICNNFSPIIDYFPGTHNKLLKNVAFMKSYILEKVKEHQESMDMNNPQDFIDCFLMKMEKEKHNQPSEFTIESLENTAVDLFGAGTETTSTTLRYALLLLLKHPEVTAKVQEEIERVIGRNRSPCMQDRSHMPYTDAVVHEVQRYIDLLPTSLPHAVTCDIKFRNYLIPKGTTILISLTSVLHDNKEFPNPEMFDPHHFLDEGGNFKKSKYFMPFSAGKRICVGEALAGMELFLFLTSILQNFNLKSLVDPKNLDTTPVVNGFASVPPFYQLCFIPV
% is set by controls: 0 for no effect and ±100 for the full control effect.

activity, negative = inhibition, inactive:
CC(=O)OC[C@@H]1O[C@H](C/C=N\OCC[C@H]2C=C[C@H](OC(C)=O)[C@@H](COC(C)=O)O2)C=C[C@@H]1OC(C)=O 19.9% [at 11.4 µM]
Cc1cccc(C)c1NC(=O)Nc1ccc(S(N)(=O)=O)cc1 -4.33% [at 11.4 µM]
CC1=NN(c2ccc(S(=O)(=O)O)cc2)C(=O)/C1=C\c1ccc(Cl)cc1 -2.05% [at 11.4 µM]
COc1cccc(C(c2c(C)[nH]n(-c3ccccc3)c2=O)c2c(C)[nH]n(-c3ccccc3)c2=O)c1O -12.3%
O=S(=O)(O)c1cc(N=Nc2cccc3ccccc23)c(O)c2ncccc12 -11.1% [at 11.4 µM]
Cc1ccc(N2CCN(CCC(=O)O)CC2)cc1 10.3% [at 11.4 µM]
COCCCNC(=O)C1C2C=CC3(CN(Cc4ccc(C)cc4)C(=O)C13)O2 (configuration not stated) 9.83%
O=[N+]([O-])c1ccc2c(c1)S(=O)c1ccccc1-2 (configuration not stated) -1.14% [at 11.4 µM]
CC(=O)n1c(COS(C)(=O)=O)nc2ccccc21 -7.23% [at 11.4 µM]
COc1cccc(-c2cc(NCc3ccc(OC)cc3OC)ncn2)c1 -18.3% [at 2.29 µM]
C[C@H](C(=O)c1ccncc1)c1ccccn1 -11.4% [at 11.4 µM]
O=c1c(-c2ccccc2)nc2cnc(N3CCOCC3)nc2n1C[C@H]1CCCO1 -7.43%
O=C(c1ccc(CN2CCc3ccccc3C2)cc1)N1CCc2ccccc2C1 -19.2%
Cc1cc(C(=O)C(=O)NC(C)C)c(C)n1-c1ccc([N+](=O)[O-])cc1 -6.96%
COCC(=O)N/N=C/c1ccc(Sc2nc3ccccc3s2)o1 2.01%
COc1ccc(-n2c(=O)c(-c3cc(F)cc(F)c3)nc3cnc(N4CCOCC4)nc32)cc1 -5.13%
CN(C)CCNC(=O)c1cc(Br)ccc1Cl 21.3%
C[C@]12CC[C@H]3c4ccc(O)cc4CC[C@@H]3[C@H]1C/C(=N/O)[C@H]2O 21.3% [at 11.4 µM]
COCCNc1nc(-c2cccc(OC)c2)nc2ccccc12 -26.4% [at 2.29 µM]
CC1(C)CC(=O)C/C(=N/NC(=O)CCCOc2ccc(Cl)cc2Cl)C1 17.7%
C/C(=N\O)c1cccc[n+]1Cc1ccccc1 -0.751% [at 11.4 µM]
N#Cc1ccccc1-c1cncnc1NCc1cccnc1 12.7% [at 2.29 µM]
Cn1cc(-c2nc3cncnc3n(Cc3ccccc3Cl)c2=O)c2ccccc21 -18.5%
COc1ncc2nc(-c3cn(C)c4ccccc34)c(=O)n(CCC#N)c2n1 7.16%
COc1ccc(N2C(N)=NC(N)=NC2(C)C)cc1 3%
O=C(N/N=C1/C[C@@H](O)[C@@H](O)[C@@H]2[C@H]3C(=O)N(c4ccc(F)cc4F)C(=O)[C@@H]3CC[C@H]12)OCc1ccccc1 -11.6% [at 11.4 µM]
COc1ccc(C(=O)N2CCC[C@@]3(CCN(Cc4ccc(C#N)cc4)C3)C2)cc1 7.58%
COc1ccc(C(=O)N2CCC[C@@]3(CCN(Cc4ccccc4)C3)C2)cc1 -7.93%
O=C(O)c1ccc(NS(=O)(=O)Cc2ccccc2)cc1 -7.98% [at 11.4 µM]
COc1ccc2nc(NCN3C(=O)c4ccccc4C3=O)sc2c1 -14.8% [at 11.4 µM]
COc1ccccc1CNc1ncnc2ccc(-c3ccccc3CN(C)C)cc12 -2.92% [at 2.29 µM]

AC50, active:
Cc1c(NC(=O)C(Sc2ccccc2)c2ccccc2)cccc1[N+](=O)[O-] (configuration not stated) 0.251 µM
CCOCCn1c(CN(Cc2ccccc2)Cc2ccccc2)nc2c1c(=O)[nH]c(=O)n2C 7.94 µM
C/C(=N\NC(=O)c1ccccc1C)c1ccc(NC(=O)c2cccs2)cc1 14.1 µM
CCCCSC(=S)N(C)C1CCS(=O)(=O)C1 (configuration not stated) 17.8 µM
Nc1ccc(Nc2ccccc2)cc1 8.91 µM
O=C(NCCc1ccc(Cl)cc1)Nc1cccc(Cl)c1 3.98 µM
CCOc1cc(/C=C2/SC(=O)N(CC(=O)N3CCc4ccccc4C3)C2=O)ccc1OCC(=O)O 12.6 µM
N#Cc1cc(-c2ccccc2)cnc1Sc1ccc(Cl)cc1 3.55 µM
COc1ccccc1OCCCOc1ccc([N+](=O)[O-])cc1Cl 11.2 µM
COc1cc(/C=C2\SC(=S)N(Nc3ccccc3)C2=O)cc(OC)c1OC 6.31 µM
COc1ccccc1CCn1c(=O)c(-c2cccs2)nc2cncnc21 2.51 µM
C/C(=C\C(=O)c1ccc(Cl)cc1)NCc1ccc2c(c1)OCO2 7.94 µM
CCc1ccc(N(C(=O)c2csnn2)C(C(=O)NCc2ccccc2)c2ccco2)cc1 (configuration not stated) 14.1 µM
COC(=O)[C@@]1(Cc2ccc(F)cc2)[C@H]2c3cc(C(=O)N4CCCC4)n(CCCNc4ncc(C(F)(F)F)cc4Cl)c3C[C@H]2CN1C(=O)c1ccccc1 3.16 µM
CCN(CC)S(=O)(=O)c1ccc(C(=O)NC2=C(C(=O)OC)SCC2)cc1 2 µM
Cc1cccc(NC(=S)NC(=O)c2cccs2)n1 10 µM
